Screening data: PubChem BioAssay, National Center for Advancing Translational Sciences (NCATS)
This is a sample that favours compounds with a hit; in the whole collection about 4.7% have one here.
D1 PAM: human D1 dopamine receptor positive modulation. P21728. HEK293 TREx D1 cells, calcium flux, dopamine EC20 potentiation. actives 0.036% (n = 360,000). potentiation, % at 10 µM; in the data active means potentiation above about 30%; further: 0% is about no effect
D1 antagonist: human D1 dopamine receptor antagonism; activity change, negative = inhibition, % at 10 µM; HEK293 TREx D1 cells, calcium flux, dopamine EC80; hits give low values; P21728; actives 3.2% (n = 360,000); in the data active means activity change below about -30%; further: on the % scale 0 is the no-effect control and ±100 the full control effect
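Using tetracycline-induced force-coupled D1 Hek293 cells and a calcium dye, signals were followed for 180 s after compound, then for 180 s after EC80 dopamine, to detect inhibitors.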
TRHR PAM: allosteric enhancers of human TRH receptor; P34981; TRHR cells, fluo-8 calcium fluorescence, EC20 TRH enhancement; enhancement, % at 2 µM; actives 0.66% (n = 360,000); AID 493056; in the data active means enhancement above about 30%; further: 0% is about no effect
Target sequence (P34981 whole entry, looked up): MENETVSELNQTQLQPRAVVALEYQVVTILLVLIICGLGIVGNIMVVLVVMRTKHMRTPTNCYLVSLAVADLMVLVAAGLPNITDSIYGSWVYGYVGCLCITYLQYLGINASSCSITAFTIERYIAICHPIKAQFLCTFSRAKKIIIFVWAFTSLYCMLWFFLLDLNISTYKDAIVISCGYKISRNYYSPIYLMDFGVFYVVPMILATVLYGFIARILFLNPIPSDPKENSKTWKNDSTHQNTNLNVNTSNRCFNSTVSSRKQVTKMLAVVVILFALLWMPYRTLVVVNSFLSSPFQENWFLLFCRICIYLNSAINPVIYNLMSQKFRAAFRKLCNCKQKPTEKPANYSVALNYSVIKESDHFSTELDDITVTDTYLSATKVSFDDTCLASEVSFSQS
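Enhancer read-out: after compound pinning and an initial kinetic agonist-mode read, an EC20 of TRH (10 nM final) was injected and fluo-8 calcium signal (Ex 480/Em 530) followed at 1 s/cycle for 100 cycles in TRHR-expressing cells.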
TRHR ag: TRH receptor (human) agonism | actives 0.18% (n = 360,000) | P34981 | AID 493084 | TRHR cells, calcium flux fluo-8, FDSS agonist mode | activation, % at 2 µM; further: 0% is about no effect
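Read-out: compound-evoked intracellular calcium rise in TRHR cells, fluo-8 dye, kinetic FDSS fluorescence at 1 s/cycle following a 10-cycle baseline. Cells cultured overnight before dye loading (30 min–1.5 h, RT).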
D1 agonist: agonists of human D1 dopamine receptor | P21728 | HEK293 T-REx D1 cells, calcium flux, agonist mode | activation, % at 2 µM | actives 1% (n = 360,000) | AID 504660; further: 0% is about no effect
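Inducible HEK293 T-REx D1 cells, force-coupled to calcium signalling, were plated at 4000 cells/well with tetracycline and held overnight at 30 C. After no-wash calcium dye loading, compound-evoked calcium rise over 180 s flagged agonists.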
* hit, by the source's call; · = not tested or not shown; ! = a repeat was not active. Unless noted, no stated cut-off is given here; in the data, active means activation above about 30%; inactive means the rest.

SMILES | D1 PAM | D1 antagonist | TRHR PAM | TRHR ag | D1 agonist
COc1ccc(OCC(=O)N(Cc2sccc2C)C2CCS(=O)(=O)C2)cc1 (centres undefined) | -4 | -73*! | -1 | 0 | 0
O=[N+]([O-])c1ccc([S+](=O)([O-])N2CCN([S+](=O)([O-])c3ccc4c(c3)OCCO4)CC2)c([N+](=O)[O-])c1 | 3 | -25 | 1 | 0 | 0
Cc1ccc(NC(=O)CN2C(=O)NC(C)(c3ccc(Cl)cc3)C2=O)cc1 (centres undefined) | -3 | -12 | 12 | 3 | 16
Cc1ccc(CSc2nc(N)cc(N)n2)cc1 | 0 | -8 | 20 | 0 | 1
COc1ccc(NS(=O)(=O)c2ccc(N3CCOCC3)c(N)c2)cc1 | 7 | -32* | 4 | 2 | 23
CCCCN(C)CCCNC(=O)c1cc(-c2cccnc2)nc2ccccc12 | 3 | -59*! | 10 | 0 | 2
COC(=O)c1ccc(N2CCCCC2)c(NS(=O)(=O)c2ccc(C)cc2)c1 | -2 | 14 | 13 | 0 | 1
O=C1N(Cc2ccccc2Cl)c2ccccc2C1(O)c1c[nH]c2ccccc12 (centres undefined) | -2 | 17 | 4 | -1 | 1
COc1cc(CNC(C)(C)CO)cc(Br)c1OCc1ccc(Cl)cc1 | -7 | -6 | -7 | 1 | 34*
N=C(N)Cc1ccccc1Sc1ccccc1 | -8 | -49* | -7 | 2 | 5
COc1cc(CNc2ccc3[nH]c(=O)[nH]c3c2)ccc1OCc1ccccc1C | 2 | -57* | 3 | 0 | 3
O=C(Cn1c(=O)c2ccccc2n(CC(=O)Nc2ccc(F)cc2F)c1=O)NCCc1ccccc1 | 3 | -3 | 0 | 3 | 9
CC(NC(=O)CN1C(=O)NC2(CCCC2)C1=O)c1ccc2ccccc2c1 (centres undefined) | -11 | 20 | 11 | 0 | -1
COc1ccc(C(=O)N2CCN(C(=O)c3ccc(-c4ccccc4)cc3)CC2)cc1OC | -4 | -12 | 29 | 0 | 2
N=c1n(Cc2ccccc2)c2ccccc2n1CC(O)COc1ccc(Cl)cc1Cl (centres undefined) | 32* | -7 | 5 | 3 | 87*
CSc1cccc(NC(=O)C2CCN(S(=O)(=O)c3ccc4c(c3)CCCN4C(=O)C3CCC3)CC2)c1 | -4 | -48* | -5 | 0 | 3
COc1cc(OC)cc(C(=O)Nc2cccc(-c3ccc(N4CCOCC4)nn3)c2)c1 | 8 | 1 | -5 | 0 | 0
COc1cccc(Nc2nc3ccc(OC)cc3s2)c1 | 1 | 17 | 13 | 0 | -1
COc1ccc(C(CNC(=O)CNC(=O)c2ccccc2Cl)N2CCCC2)cc1 (centres undefined) | -6 | 4 | 13 | 0 | 0
c1cc2c3c(cccc3c1)NC1(CCC3(CC1)Nc1cccc4cccc(c14)N3)N2 | -1 | -40* | -14 | 4 | 14
CCN(CC)c1ccc(NC(=O)CCS(=O)(=O)c2ccc3c(c2)oc(=O)n3C)c(C)c1 | 4 | -2 | -11 | -1 | 0
N#C/C(=C\c1ccc(N2CCOCC2)o1)c1nc2ccccc2[nH]1 | -2 | -20 | 3 | 0 | 64*
CN(c1ccccc1)S(=O)(=O)c1cccc(NC(=O)c2cc(=O)c3ccccc3o2)c1 | -6 | -34* | -1 | 0 | 4
O=c1[nH]c2ccccc2c(O)c1-c1cc2ccccc2oc1=O | -5 | 10 | -6 | 0 | 3
Cc1c(C2=CCN(S(=O)(=O)c3ccc(CC(C)C)cc3)CC2)c2ccccc2n1CC(=O)N1CCCC1 | -1 | 24 | 5 | -2 | 38*
SMILES | D1 PAM | D1 antagonist | TRHR PAM | TRHR ag | D1 agonist
O=C1CSc2ccc(S(=O)(=O)NCc3ccc(F)cc3)cc2N1 | -8 | -1 | 3 | 0 | 5
Cc1ccccc1Nc1c(-c2ccccn2)nc2ccccn12 | 0 | -2 | 12 | 0 | 3
CC1CCCN(CC(O)COCC2COc3ccccc3O2)C1 (centres undefined) | 0 | -1 | 4 | 0 | 0
O=C(CSc1ccc(F)cc1)Nc1ccc(C2SCCS2)cc1 | -1 | -9 | 6 | -1 | 4
COc1cccc(OCC(Cn2c(C)nc3ccccc32)OC(C)=O)c1 (centres undefined) | -3 | 5 | -3 | 0 | 9
COc1ccc(-n2c(=O)c3c4c(sc3n(CC(=O)C(C)(C)C)c2=O)CCCC4)c(OC)c1 | 0 | -10 | 4 | 0 | 3
COc1ccc(-c2cn3c(C)c(C(=O)Nc4cccc(C)n4)sc3n2)cc1 | -4 | -59* | 1 | 1 | 1
CCn1nc(-c2ccccc2)c(-c2ccccc2)c(C(=O)Nc2ccccc2C(N)=O)c1=O | 0 | -42* | -5 | 0 | 7
C=CCOc1ccc(Br)cc1CNC(C)(C)CO | -5 | -42* | 0 | 0 | 3
COc1ccc(CN(C)C(=O)c2cccc(S(=O)(=O)N3CCN(c4ccccc4)CC3)c2)c(OC)c1OC | -9 | -33* | 3 | 0 | 0
CCN(CC)S(=O)(=O)c1ccc(C)c(NC(=O)COC(=O)[C@@H]2CCCN2C(=O)c2cccs2)c1 | 0 | -6 | -5 | -2 | -5
CC(C)(CO)NCc1c(OCc2ccc(Cl)cc2)ccc2ccccc12 | -18 | 2 | -7 | 2 | 35*
NC(=O)CC(NC(=O)Cc1cccc2ccccc12)c1ccc(NCc2ccccc2)c([N+](=O)[O-])c1 (centres undefined) | 1 | -31* | 9 | 0 | 3
COc1ccc(CC(=O)Nc2c(C(=O)N3CCN(c4ccccc4)CC3)oc3ccccc23)cc1OC | -4 | -31*! | -3 | 0 | -1
Cc1c2c(n3c(nc4ccccc43)c1C#N)N(CCN1CCOCC1)CC2 | -2 | -38* | -4 | 3 | 0
Cc1cccc(Oc2nccc(C(F)(F)F)c2C(=O)Nc2ccc(F)cc2F)c1 | 3 | -54* | 5 | 0 | 3
COc1ccc(OCC(O)Cn2c(=N)n(Cc3ccccc3)c3ccccc32)cc1 (centres undefined) | -20 | -46* | -1 | 1 | 48*
C#CCOc1c(Cl)cc(/C=N/O)cc1OC | -1 | -62* | 1 | -1 | 0
CCOC(=O)c1ccc(-n2c(CCC(=O)O)ccc2-c2ccc(Br)cc2)cc1 | -3 | -31* | 1 | 0 | 4
NS(=O)(=O)c1ccc(CCNC(=O)COC(=O)C2CCC2)cc1 | -2 | 5 | 33* | 0 | 0
CC1CC(C)(C)CC2(C1)NC(=O)N(CC(=O)Nc1c(F)cccc1F)C2=O (centres undefined) | · | -3 | 14 | 0 | 10
COc1ccc(NC(=O)CSc2nc(-c3ccco3)cc(C(F)(F)F)n2)cc1OC | -2 | -30* | -3 | -1 | 12
O=C(Cc1ccccc1)N1CCc2ccccc21 | 5 | -2 | 1 | -1 | 2
Cc1cc(/C=N/NC(=O)C(O)(c2ccccc2)c2ccccc2)c(C)n1-c1cccc(C(=O)O)c1 | -5 | -31* | 2 | 0 | 2
Cc1ccc(-c2nnc(Nc3cccc(C(F)(F)F)c3)c3ccccc23)cc1S(=O)(=O)N1CCOCC1 | 3 | -11 | 20 | 1 | 7
C=CCOc1ccc(/C=N\NC(N)=S)cc1 | -5 | -62* | 33* | -1 | 0
O=C(Cn1ccn(-c2ccc(F)cc2)c(=O)c1=O)Nc1ccc(F)cc1 | -2 | -6 | -3 | 0 | 1
Cc1oc2c(C)c(O)ccc2c(=O)c1-c1cnn(-c2ccccc2)c1 | 2 | -37* | -7 | 0 | 1
COc1ccc(S(=O)(=O)N2CCN(CCOc3ccc(Br)cc3)CC2)cc1OC | -3 | -9 | 15 | 1 | 4
O=C(Nc1sc2c(c1C(=O)O)CCCCC2)c1ccccc1F | 5 | 0 | -1 | 0 | 1
